Bioassay records (PubChem BioAssay)
Most compounds without a hit are left out; they make up all but 7.6% or so of the library.
Giardia kill = Small Molecules that selectively kill Giardia lamblia: qHTS. Giardia lamblia trophozoite viability. activity change, % at 7.66 µM, hits read low. actives 0.15% (n = 340,000). AID 540267, 2011; in the data active = activity change below about -80%; inconclusive = between about -30% and that limit;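 note: parasites exposed to compound for two days anaerobically before the ATP read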
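Each well holds 100 Giardia trophozoites and compound. After two days (48 hrs) at 37 deg C in anaerobic conditions, ATP is quantified by luminescence.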
p53 reactivation = qHTS assay for re-activators of p53 using a Luc reporter; H1299 p53-A138V BP100-luciferase reporter, luminescence, 24 h; actives 0.063% (n = 320,000); AID 504706, 2011; Potency, µM (highest dose often 92.2 µM), usual class: activators; note: nearly all actives have a fitted effect of over 45% in size
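p53-null H1299 cells stably carrying temperature-sensitive p53-A138V and a BP100-luciferase reporter were pinned with compounds (4-point, 1:5 series) and held 24 hrs at 37 deg C. Luminescence was read 10 min after detection reagent.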
RORg inh = qHTS for inhibitors of ROR gamma transcriptional activity. Nuclear receptor ROR-gamma (Mus musculus), P51450. Potency, µM (series often up to 53.6 µM), usual class: inhibitors. Drosophila S2 Gal4-RORgamma UAS-luciferase reporter, 20 h. AID 2551, 2010. actives 5.4% (n = 310,000); note: nearly all actives have a fitted effect of over 60% in size
Target sequence (P51450 whole entry, looked up, the tested form may be a part): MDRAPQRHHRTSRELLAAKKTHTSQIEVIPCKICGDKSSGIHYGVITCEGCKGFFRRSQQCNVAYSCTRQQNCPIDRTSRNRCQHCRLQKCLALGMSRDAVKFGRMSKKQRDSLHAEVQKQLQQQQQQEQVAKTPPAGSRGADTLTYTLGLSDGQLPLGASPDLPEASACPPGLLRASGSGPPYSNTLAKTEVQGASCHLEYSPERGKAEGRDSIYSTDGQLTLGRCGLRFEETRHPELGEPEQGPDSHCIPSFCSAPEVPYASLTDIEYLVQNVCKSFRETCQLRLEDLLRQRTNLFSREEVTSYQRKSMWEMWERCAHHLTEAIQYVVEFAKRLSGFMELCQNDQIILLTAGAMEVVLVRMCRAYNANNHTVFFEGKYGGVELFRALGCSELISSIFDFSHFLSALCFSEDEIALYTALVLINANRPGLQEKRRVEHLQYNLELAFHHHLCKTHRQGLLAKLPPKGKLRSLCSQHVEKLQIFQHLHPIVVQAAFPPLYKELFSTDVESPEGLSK
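Stably transfected Drosophila Schneider cells are the test system, with ROR gamma fused to Gal4 and luciferase under UAS control; luminescence is read after 20 hr of 700 uM copper sulfate induction at ambient temperature.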
BRCA1 expr act = qHTS Assay to Identify Small Molecule Activators of BRCA1 Expression; MCF7-BRCA1-FFLuc reporter, luminescence, 48 h; response scale: scaled: vehicle 0%, 10 µM genistein 100%; actives 1.1% (n = 380,000); Potency, µM (series often up to 46.1 µM), actives largely listed as activators; note: nearly all actives have a fitted effect of over 80% in size
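MCF7 cells carrying a BRCA1-firefly luciferase reporter (2000 cells/well, phenol-red free MEM) were attached for 2 h at 37 °C, then given compounds for 48 h. Luminescence was read 15 min after luciferase reagent; activity normalized to genistein (10 microM) and DMSO.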
ELG1 repair inh = qHTS screen for small molecules that inhibit ELG1-dependent DNA repair in human embryonic kidney (HEK293T) cells expressing luciferase-tagged ELG1; HEK293T ELG1-luciferase reporter, luminescence, 16 h; DNA damage induced by 5-fluorouridine; actives 2.3% (n = 330,000); Potency, µM (doses to about 46.1 µM), hits mostly inhibitors; note: nearly all actives have a fitted effect of over 55% in size
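HEK293T cells expressing luciferase-tagged ELG1 (2,000/well) received 5-Fluorouridine plus compound or DMSO for 16 hr at 37 °C. Luciferase was read by ONE-Glo luminescence after 30 min at room temperature.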
Gal4-VP16 FLuc = VP16 counterscreen qHTS for inhibitors of ROR gamma transcriptional activity. actives 3.5% (n = 310,000). AID 2546, 2010. Potency, µM (highest dose often 53.6 µM), usual class: inhibitors. Drosophila S2 Gal4-VP16 UAS-luciferase, luminescence, 20 h;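 note: Gal4-VP16 expression switched on by copper sulfate through the metallothionein promoter; nearly all actives have a fitted effect of over 50% in size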
A number is an active result; n = inactive; u = inconclusive; x = not tested or not shown. Unless noted, calls come from the whole dose curve; as a rule, active = well fitted curve in the direction sought with a large enough effect; inconclusive = small, poorly fitted or top-dose-only effect, or another doubt; inactive = no such curve, though single readings can be large; an effect the other way counts as inactive or inconclusive.

SMILES	Giardia kill	p53 reactivation	RORg inh	BRCA1 expr act	ELG1 repair inh	Gal4-VP16 FLuc
Cc1ccc(NC(=O)CN2C(=O)CN=C(c3ccccc3)c3cc(Cl)ccc32)cc1	n	n	n	u	7.3µM	n
Cc1cc(-c2n[nH]c(=S)n2CC(C)C)cs1	n	n	5µM	n	n	u
Cc1ccc(C(=O)Nc2nc3ccccc3[nH]2)cc1	-92	n	2.5µM	n	u	3.5µM
Cc1ccc(-c2n[nH]c(=S)n2-c2ccccc2)cc1	n	n	u	n	n	u
CCN(CC)C(=O)c1ccc(NC(=O)c2cn(-c3ccccc3)nc2-c2ccc(OC)cc2)cc1	n	n	n	n	13µM	n
CCOC(=O)C(O)(c1ccc(NC(=S)NC(=O)c2ccc(Cl)cc2Cl)cc1)C(F)(F)F (stereo unspecified)	n	n	6.3µM	n	n	10µM
COc1cc2c(cc1OC)[C@@H]1C(=O)c3ccc4c(c3O[C@@H]1CO2)C[C@H](C(C)C)O4	n	n	n	n	0.058µM	n
NNC(=O)c1nc[nH]c1C(=O)Nc1ccc(Cl)cc1C(=O)c1ccccc1	n	n	n	n	n	n
C=Cn1ccnc1P(=S)(c1c(C)nn(-c2ccccc2)c1C)c1nccn1C=C	n	n	n	n	n	n
C=Cn1ccnc1P(=S)(c1ccc(N(C)C)cc1)c1nccn1C=C	n	n	10µM	n	n	u
CCCOP(=O)(O)c1c([N+](=O)[O-])cc(C(F)(F)F)cc1[N+](=O)[O-] (tested in a mixture with another compound)	n	n	n	10µM	u	n
CC(=O)OC1CC[C@]2(C#N)[C@H]3CC[C@]4(C)[C@H](C5C=CC(=O)O5)CCC4(O)C3CCC2(O)C1 (stereo partly specified)	n	n	n	n	15µM	n
COc1cc2c(c(OC)c1OC)-c1ccc(SC)c(=O)cc1C(NC(C)=O)CC2 (stereo unspecified)	n	x	x	u	x	x
CN(C)P(=O)(C(Cl)=C(N1CCCCC1)N1CCCCC1)N(C)C	n	32µM	n	n	u	n
CCc1ccc(N2C(=O)NC(=O)/C(=C/c3cccn3CCOc3ccc(C)cc3)C2=O)cc1	n	n	u	n	u	u
COc1ccc(-n2c(O)c(/C(C)=N/Nc3ccccc3)c(=O)[nH]c2=O)cc1	n	n	n	n	7.3µM	n
COc1cc2c(cc1OC)[C@@H]1C(=O)c3ccc4oc(C(C)C)cc4c3OC1CO2 (stereo partly specified)	x	x	5µM	x	x	0.32µM
Cn1cc(C(=O)NC2CC2)c2ccccc21	n	n	n	n	n	n
C=CCN1CCc2cccc3c2[C@H]1Cc1ccc(O)c(O)c1-3	n	x	u	n	n	u
COC(=O)[C@]1(C)CC[C@@]2(C)CC[C@@]3(C)C4=CCc5c(cc(O)c(O)c5C)[C@]4(C)CC[C@@]3(C)C2C1 (stereo partly specified)	x	x	u	x	x	16µM
CC(C)Oc1ccc(C2(C#N)CC[N+](C)(C)CC2)cc1	n	n	n	n	n	n
C=C1[C@@H](O)C2C=CC[C@H](C)C(=O)[C@@](C)(O)C=C[C@@H](OC(C)=O)[C@@]23C(=O)N[C@H](Cc2ccccc2)[C@@H]3[C@@H]1C (stereo partly specified)	x	x	u	x	x	n
O=C(N1CCCCCC1)N1CC1	n	x	x	n	x	x
Brc1ccccc1Cn1c(-c2cncs2)nc2ccccc21	n	n	6.3µM	n	n	n
CC(=O)C1=NOC(CNc2ncc(C(F)(F)F)cc2Cl)C1 (stereo unspecified)	n	n	u	n	u	n
SMILES	Giardia kill	p53 reactivation	RORg inh	BRCA1 expr act	ELG1 repair inh	Gal4-VP16 FLuc
C[C@]12CCC3C(CC[C@]4(O)C[C@@H](O)CC[C@]34C=O)[C@@]1(O)CC[C@@H]2C1=CC(=O)OC1 (stereo partly specified)	x	x	n	x	x	n
CCOP(=O)(Oc1ccccc1)c1c([N+](=O)[O-])cc(C(F)(F)F)cc1[N+](=O)[O-] (stereo unspecified)	n	n	n	n	n	n
COC(=O)C(O)(c1ccc(NC(=S)NC(=O)c2ccc(Cl)cc2Cl)cc1)C(F)(F)F (stereo unspecified)	n	n	5µM	n	n	u
COC1CC(OC2CCC3(C)C(CCC4C3CCC3(C)C(C5=CC(=O)OC5)C(OC(C)=O)CC43O)C2)OC(C)C1OC1OC(COC2OC(CO)C(O)C(O)C2O)C(O)C(O)C1O (stereo unspecified)	x	n	n	x	2.9µM	n
COc1cc2nc(CN3CC=C(c4ccccc4)CC3)[nH]c(=O)c2cc1OC	n	x	x	n	x	x
CC1=C2[C@H]3OC(=O)[C@@H](C)[C@@H]3CC[C@@]2(C)C=CC1=O	n	n	n	n	n	n
COc1cc2c(cc1OC)C1C(=O)c3ccc4c(c3OC1CO2)CC(C(C)C)O4 (stereo unspecified)	n	x	x	n	x	x
COc1cc2c(cc1OC)[C@H]1C(=O)c3ccc4c(c3O[C@H]1CO2)C[C@@H](C(C)(C)O)O4	n	n	x	n	n	x
CCc1ccc(N2C(=O)NC(=O)/C(=C/c3cccn3CCOc3ccc(C(C)CC)cc3)C2=O)cc1 (stereo unspecified)	n	u	0.79µM	u	u	u
COc1ccc(-c2nn(-c3ccccc3)cc2C(=O)N2c3ccc(C)cc3C3CN(C)CCC32)cc1 (stereo unspecified)	n	n	u	n	u	n
CC12CC[C@H]3[C@@H](CCC4(O)C[C@H](O)CCC34/C=N/NC(=O)c3ccccc3O)C1(O)CCC2C1=CC(=O)OC1 (stereo partly specified)	n	n	n	n	u	n
CS(=O)(=O)NNC(=O)Cn1nnc(-c2ccc(OCc3ccccc3Cl)cc2)n1	n	x	x	11µM	x	x
O=C(NC1CCCCCC1)c1ccc[nH]c1=S	n	n	0.45µM	n	n	0.79µM
CN(C)c1ccc(C(=O)N/N=C/C23CC[C@@H](O)CC2(O)CC[C@@H]2[C@@H]3CCC3(C)C(C4=CC(=O)OC4)CCC23O)cc1 (stereo partly specified)	n	n	n	n	8.2µM	n
N[C@@H](CCP(=O)(O)O)C(=O)O	x	x	n	x	x	n
